This is a sample that favours compounds with a hit; in the whole collection about 2.4% have one here.
POLB inh: inhibitors of human DNA polymerase beta; P06746; hit rate 1.3% among 340,000; Pol beta primer extension/strand displacement, fluorescence kinetic; Potency, µM (top dose mostly 114 µM), hits mostly inhibitors; AID 485314
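Reaction started by 50 nM substrate onto compound-treated Pol beta (10 nM, 15 min preincubation, room temperature); plates read at 0 min and 10 min. Normalized concentration-effect data fitted by four-parameter Hill equation.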
WRN helicase inh: inhibitors of human WRN helicase. Q14191. WRN helicase unwinding, fluorescent forked duplex, kinetic. Potency, µM (doses to about 114 µM), most hits filed as inhibitors. hit rate 0.46% among 360,000. AID 651768; note: nearly all actives have a fitted effect of over 55% in size
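WRN at 20 nM final was preincubated with compound for 15 min at room temperature; reaction started with 100 nM forked duplex oligonucleotide carrying fluorophore and quencher plus 2 mM ATP (final). Unwinding followed kinetically by red fluorescence (ex 525/em 598 nm).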
Pol eta inh-1: blocks human DNA polymerase eta activity | hit rate 1.2% among 390,000 | AID 588591 | Potency, µM (titrated, usually from 114 µM), most hits filed as inhibitors | recombinant Pol eta, fluorescent DNA replication assay | Q9Y253
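Pol eta (10 nM) was preincubated with compounds for 15 min at room temperature, after which fluorescent replication substrate (50 nM final) was added to start the reaction. Fluorescence was read kinetically at 0 and 10 min.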
POLI inh: inhibitors of human DNA polymerase iota; Q9UNA4; Pol iota fluorescent replication assay, 10 min; Potency, µM (series often up to 115 µM), most hits filed as inhibitors; hit rate 1% among 390,000; AID 588590
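Fluorescent replication assay read twice, at 0 min and 10 min after adding 50 nM (final) substrate. Enzyme (10 nM) and compounds were first incubated 15 min at room temperature; enzyme-free buffer wells were negative controls.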
FEN1 inh-1: human FEN1 inhibition. P39748. Recombinant FEN1 flap cleavage, fluorescence, 15 min. Potency, µM (titrated, usually from 114 µM), usual class: inhibitors. hit rate 0.35% among 390,000. AID 588795; note: nearly all actives have a fitted effect of over 65% in size
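Recombinant FEN1 (10 nM) was preincubated with pin-transferred compounds for 15 min at room temperature, then flap DNA substrate (50 nM final) was added. Plates were read at 0 and 15 min, and normalized concentration–response data were fitted to a four-parameter Hill equation.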
Pol kappa inh-1: inhibitors of human DNA polymerase kappa; Q9UBT6; purified Pol kappa, fluorescent DNA synthesis assay, 10 min; Potency, µM (series often up to 107 µM), actives largely listed as inhibitors; hit rate 0.53% among 400,000; AID 588579
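Readout: fluorescence, taken kinetically at 0 and 10 min. Conditions: 10 nM Pol kappa, 15 min RT compound preincubation, 50 nM substrate final. Controls: enzyme-free buffer wells.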
Pol kappa inh-2: confirmation of human DNA polymerase kappa inhibitors. shares compounds with Pol eta inh-1. purified Pol-kappa, fluorescent strand-displacement substrate. Potency, µM, most hits filed as inhibitors. hit rate 76% among 920
Pol eta inh-2: confirmation of human DNA polymerase eta inhibitors | Pol eta primer extension, TAMRA/BHQ fluorescence, 10 min | AID 720502 | shares compounds with Pol eta inh-1 | hit rate 64% among 2,600 | Potency, µM, actives largely listed as inhibitors
FEN1 inh-2: confirmation of human FEN1 inhibitors; hit rate 79% among 880; FEN1 flap cleavage, TAMRA/BHQ2 fluorogenic DNA substrate; shares compounds with FEN1 inh-1; Potency, µM, most hits filed as inhibitors; AID 720498; note: nearly all actives have a fitted effect of over 60% in size
Of the large screens only hits and unclear results are named; the others gave an inactive call (follow-up assays come after a bar, where shown). Calls come from the whole dose curve; as a rule, active = well fitted curve in the direction sought with a large enough effect; inconclusive = small, poorly fitted or top-dose-only effect, or another doubt; inactive = no such curve, though single readings can be large; an effect the other way counts as inactive or inconclusive.

O=C(Nc1cccnc1Cl)c1ccc(=O)oc1	POLB inh 12.6µM, WRN helicase inh inconclusive, Pol eta inh-1 20µM, POLI inh 22.4µM, FEN1 inh-1 20µM, Pol kappa inh-1 44.7µM | Pol eta inh-2 inconclusive
CCn1cc(C(=O)NCCc2ccc(Cl)cc2)c(=O)c2cc(S(=O)(=O)N3CCC(C)CC3)ccc21	none (no result: WRN helicase inh)
Cc1cc(/C=C(\C#N)C(=O)Nc2ccccc2)c(C)n1-c1cccnc1	none
CC(C)C(NC(=O)/C(=C\c1ccco1)NC(=O)c1ccco1)C(=O)O (centres undefined)	POLB inh 22.4µM, Pol eta inh-1 20µM, Pol kappa inh-1 inconclusive | Pol kappa inh-2 inconclusive
Cc1ccc(S(=O)(=O)Nc2cc(=O)[nH]c(SCC(=O)Nc3cccc(C(F)(F)F)c3)n2)cc1	none
O=C(c1cccnc1)N1C2C=CC(C2)C1(C(F)(F)F)C(F)(F)F (centres undefined)	POLB inh 40µM, WRN helicase inh inconclusive, Pol eta inh-1 14µM, POLI inh inconclusive | Pol eta inh-2 inconclusive
O=C(O)/C=C/c1cn(-c2ccccc2)nc1-c1ccc(-c2ccc([N+](=O)[O-])cc2)o1	POLB inh 28µM, WRN helicase inh 50µM, Pol eta inh-1 32µM, POLI inh inconclusive, FEN1 inh-1 inconclusive | Pol eta inh-2 85 | FEN1 inh-2 76
O=c1ccc2[n+]([O-])c3ccc(O)cc3oc-2c1	POLB inh 63µM, POLI inh 25µM, FEN1 inh-1 40µM, Pol kappa inh-1 inconclusive | Pol kappa inh-2 24 | FEN1 inh-2 60
CC(C)CCNC(=O)Cn1c(SCc2cccc(F)c2)nc2ccncc21	none (no result: POLB inh, WRN helicase inh, Pol eta inh-1)
O=C1CC(c2cccs2)Sc2nc3ccccc3n21 (centres undefined)	none
CC1CCCCN1Cc1c(O)ccc2c(=O)c(-c3ccc(Cl)cc3)c(C(F)(F)F)oc12 (centres undefined)	none (no result: WRN helicase inh)
Cc1cccc(-c2nc(Cn3c(SCc4cc(C)ccc4C)nc4ccncc43)c(C)o2)c1	none (no result: WRN helicase inh)
O=C(COC(=O)/C=C/c1ccco1)Nc1ccc(F)cc1Cl	POLB inh 22.4µM, Pol eta inh-1 inconclusive, POLI inh inconclusive, Pol kappa inh-1 inconclusive | Pol eta inh-2 inconclusive
Cc1cccc(N2CCN(C(=O)Cn3nc(C)n4cccc4c3=O)CC2C)c1 (centres undefined)	none
COc1ccc(/C=C/C(=O)O)cc1S(=O)(=O)NC1CCS(=O)(=O)C1 (centres undefined)	POLB inh inconclusive, Pol eta inh-1 28.2µM, POLI inh inconclusive | Pol kappa inh-2 67 | Pol eta inh-2 inconclusive
CCOC(=O)c1[nH]c(C)c(CCC(=O)NCc2cccc(C)c2)c1C	none (no result: WRN helicase inh)
Cc1c(NC(=O)C(C)OC(=O)c2ccc([N+](=O)[O-])s2)c(=O)n(-c2ccccc2)n1C (centres undefined)	POLB inh 10µM, Pol eta inh-1 50µM, POLI inh inconclusive, Pol kappa inh-1 inconclusive | Pol eta inh-2 inconclusive | FEN1 inh-2 6
CCOCCCNc1nc2c(C)cccn2c(=O)c1/C=C1\SC(=S)N(C(C)CC)C1=O (centres undefined)	WRN helicase inh inconclusive, Pol eta inh-1 79.4µM | Pol kappa inh-2 26.7
COc1ccc2c(c1)cc(C(=O)N/N=C/c1c(O)c(C(=O)O)cc3ccccc13)n2C	POLB inh 32µM, Pol eta inh-1 40µM, POLI inh inconclusive, FEN1 inh-1 inconclusive | Pol kappa inh-2 75 | Pol eta inh-2 85 | FEN1 inh-2 85
COc1ccc2[nH]c3c(=O)n(CCCCC(=O)NCCN4CCCC4)c(=S)[nH]c3c2c1	WRN helicase inh inconclusive, POLI inh inconclusive, FEN1 inh-1 inconclusive, Pol kappa inh-1 inconclusive | FEN1 inh-2 inconclusive
O=C(/C=C/c1ccoc1)c1ccccc1O	none
N#CC1=C2SCN(c3ccc(F)cc3)CN2C(=O)CC1c1cccc(F)c1 (centres undefined)	none
CCOC(=O)C1CCN(Cc2cc(C(C)(C)C)c(O)c(C(C)(C)C)c2)CC1	none
O=C(O)CCN1C(=O)/C(=C\c2ccncc2)SC1=S	none
O=C(Nc1nnc(S(=O)(=O)N2CCCc3ccccc32)s1)c1ccccc1Cl	Pol eta inh-1 56.2µM (no result: WRN helicase inh) | Pol kappa inh-2 inconclusive
O=C(OCc1ccco1)c1ccc(S(=O)(=O)N2CCCCC2)cc1	POLB inh inconclusive, WRN helicase inh inconclusive, Pol eta inh-1 10µM, POLI inh inconclusive, Pol kappa inh-1 79.4µM | Pol eta inh-2 inconclusive
CC1=CN2C(=N)/C(=C/c3ccc([N+](=O)[O-])o3)C(=O)N=C2S1	POLB inh 18µM, WRN helicase inh 32µM, Pol eta inh-1 4µM, POLI inh 16µM, FEN1 inh-1 56µM, Pol kappa inh-1 32µM | Pol eta inh-2 60 | FEN1 inh-2 67
Cn1nc(-c2ccc(OCC(=O)Nc3ccc(Cl)cc3)cc2)c2ccccc2c1=O	POLB inh 7.9µM, FEN1 inh-1 inconclusive (no result: WRN helicase inh) | Pol kappa inh-2 42 | FEN1 inh-2 34
COc1ccc(/C=C2/SC(=O)N(CCC(=O)Nc3ccc(C)cc3)C2=O)cc1OC	none (no result: WRN helicase inh, Pol eta inh-1, POLI inh, FEN1 inh-1, Pol kappa inh-1)
Cc1ccccc1N1CC(C(=O)Nc2ccc(S(=O)(=O)NCC3CCCO3)cc2)CC1=O (centres undefined)	none
C=CCN(CC=C)S(=O)(=O)c1ncn[nH]1	POLB inh inconclusive, Pol eta inh-1 8.91µM, POLI inh inconclusive, Pol kappa inh-1 inconclusive | Pol eta inh-2 inconclusive
O=C(COC(=O)c1ccc([N+](=O)[O-])o1)Nc1ncc(Cl)cc1Cl	WRN helicase inh inconclusive, Pol eta inh-1 22µM, POLI inh inconclusive, FEN1 inh-1 inconclusive (no result: POLB inh) | Pol eta inh-2 inconclusive | FEN1 inh-2 11
CCC1Oc2ccccc2N(CC(=O)NCc2cc(OC)ccc2OC)C1=O (centres undefined)	none (no result: WRN helicase inh)
NC(=O)c1ccc(N=Cc2ccc([N+](=O)[O-])s2)cc1	POLB inh inconclusive, Pol eta inh-1 32µM, POLI inh 50µM, FEN1 inh-1 inconclusive | Pol eta inh-2 inconclusive | FEN1 inh-2 6.7
COc1cc2c(cc1OC)C(COc1ccc3c(C)cc(=O)oc3c1)N(C(=O)CC(C)C)CC2 (centres undefined)	POLI inh inconclusive (no result: WRN helicase inh)
